Experimental data from PubChem BioAssay (NCI).
About 83,000 compounds went through this panel and 20% of them were active in at least one assay; those are over-represented in the sample as a whole.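 Method: cells in 96-well plates; compound added at one concentration; 48 h incubation; percent growth measured; values under 10 scored active.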 The source made the active and inactive calls.

system: SK-MEL-5 melanoma; assay: NCI-60 one-dose screen, 48 h (100 = growth as untreated, 0 = no growth, -100 = all killed); settings: 10 µM

| SMILES | growth |
| --- | --- |
| Cc1ccc(C(=O)N2C/C(=C/c3ccc(F)cc3)C(=O)/C(=C/c3ccc(F)cc3)C2)cc1 | 94.6% (inactive) |
| COc1cc(NC(=O)CCSc2nc3ccc(C)cc3c(=O)n2Cc2ccccc2)cc(OC)c1OC | 90.6% (inactive) |
| O=C(Nc1cccc(-n2cc(-c3ccncc3)c(-c3cc(O)cc(Cl)c3)n2)c1)Nc1ccc(Cl)c(C(F)(F)F)c1 | 23.8% (inactive) |
| CCC(=O)N1C/C(=C/c2ccc(Br)cc2)C(=O)/C(=C/c2ccc(Br)cc2)C1 | -53.8% (active) |
| COc1cc(Cl)cc(-c2nn(-c3cccc(NC(=O)c4ccc(N5CCOCC5)c(C(F)(F)F)c4)c3)cc2-c2ccncc2)c1 | 71.5% (inactive) |
| O=C(C[P+](c1ccccc1)(c1ccccc1)c1ccccc1)C[P+](c1ccccc1)(c1ccccc1)c1ccccc1 | -88.9% (active) |
| Nc1ccn(C2CC(O)C(CO)O2)c(=O)n1 (centres undefined) | 105% (inactive) |
| COc1ccc(Nc2nc3ccc(NC(=O)NC4CCCCC4)cc3[nH]c2=O)cc1 | 90.9% (inactive) |
| CC1(C)CCC(=NNC(N)=S)CC1 | 111% (inactive) |
| CCOC(=O)C1(CC(C)C)CCOC1=O (centres undefined) | 104% (inactive) |
| N#Cc1cc(-c2cc3ccccc3o2)oc1N | -86.7% (active) |
| COc1ccc(-c2nc3ncccn3c2-c2nnc(-c3ccsc3C)o2)cc1 | 81% (inactive) |
| Oc1[nH]c2cc(Cl)ccc2c1/C=c1/ccc2c(c1)N=C(c1cc(F)cc(F)c1)N=2 | 15.5% (inactive) |
| CCCCCCCCCCCC[n+]1ccc(C(N)=O)cc1 | -6.99% (active) |
| COc1ccc2c(c1)O/C(=C\c1ncc([N+](=O)[O-])n1C)C2=O | -94.2% (active) |
| N#Cc1cccc(OCc2nc(N)nc(N)c2-c2ccc(Cl)c(Cl)c2)c1 | 22.4% (inactive) |
| Cc1cs/c(=N\NC(=O)c2cc(-c3cc4ccccc4o3)nn2-c2ccccc2)n1-c1ccccc1 | 42.5% (inactive) |
| CC1(C)OC2=C(CC1Br)C(=O)C(=O)c1ccccc12 (centres undefined) | -99.7% (active) |
| Cc1occc1-c1nnc(SCC(=O)c2ccc(NC(=O)CC(C)C)cc2)o1 | 94.9% (inactive) |
| CCN(CC)CCOc1nc2ccccc2c2c1-c1ccc(OC)cc1C2=O | -84% (active) |

| SMILES | growth |
| --- | --- |
| COc1ccc(Nc2ncnc3c2c(SC)nn3-c2ccccc2)cc1 | 94.8% (inactive) |
| O=C(CC(C(=O)c1ccccc1)N1CCOCC1)c1ccccc1 (centres undefined) | 95.5% (inactive) |
| COc1cc(-c2cc(/C=C/C(=O)c3ccc(Cl)c(Cl)c3)[nH]n2)cc(OC)c1OC | 84.1% (inactive) |
| COc1ccc(-c2nc(-c3nc4ccc(OC)cc4[nH]3)cc3c2[nH]c2ccccc23)cc1 | 49.9% (inactive) |
| O=C(O)c1ccc(P(=O)(O)O)c([N+](=O)[O-])c1 | 95.3% (inactive) |
| COc1ccc2c(c1)O/C(=C\c1ccc([N+](=O)[O-])s1)C2=O | 60% (inactive) |
| COc1ccc2c(c1)sc1nc(-c3ccccc3)c(-c3cccnc3)n12 | 77.7% (inactive) |
| CCCCCC(=O)c1ccc(OCCCN2CCN(C(=O)OCC)CC2)cc1 | 63.7% (inactive) |
| CC(=O)n1c(-c2ccc(Cl)c(Cl)c2)cn(-c2ccc(Cl)cc2)c1=O | 9.15% (active) |
| C#Cc1ccc(-n2c(/C=C/c3ccc(O)cc3)nc3ncccc3c2=O)cc1 | 22.3% (inactive) |
| c1ccc(CNc2ncnc3scc(-c4cccs4)c23)nc1 | 14.8% (inactive) |
| O=C(Nc1ccncc1)C(=O)c1cn(S(=O)(=O)c2cccc3ccccc23)c2ccccc12 | 68% (inactive) |
| CCN(CC)Cc1cc(Nc2ccnc3cc(Cl)ccc23)ccc1OC | 91.6% (inactive) |
| O=C1Nc2ccc(Cl)cc2/C1=C\c1c(-c2ccc(Cl)cc2)nc2sc(C3CC3)nn12 | 72% (inactive) |
| Cc1cc(N(CCCNc2ccnc3cc(Cl)ccc23)Cc2ccc3c(c2)OCO3)nc(N2CCOCC2)n1 | -88.1% (active) |
| c1ccc(CO[C@H]2CO[C@H]3[C@@H]2OC[C@H]3OCc2ccccc2)cc1 | 101% (inactive) |
| Clc1cc2c(c(CSc3nc4ccccc4n4cccc34)c1)OCOC2 | 83.7% (inactive) |
| CCN(CC)CCOc1nc2ccc(OC)cc2c2c1-c1ccc(OC)cc1C2=O | -36.1% (active) |
| CCn1cc(C(=O)O)c(=O)c2cnc(N3CCCC3)nc21 | 102% (inactive) |
